# Experimental data as given in PubChem BioAssay (NCATS).
# Inconclusive results are not listed. Where a call stands in place of a potency, no number is given. Unmarked numbers belong to inactive results. Active and inactive are the calls of the source. Calls come from the whole dose curve; as a rule, active = well fitted curve in the direction sought with a large enough effect; inconclusive = small, poorly fitted or top-dose-only effect, or another doubt; inactive = no such curve, though single readings can be large; an effect the other way counts as inactive or inconclusive.
# Assays:
# HACAT = test: qHTS assay to identify novel small-molecules to repurpose for Merkel cell carcinoma treatment (AID 1296009); conditions: MCC and control cell lines, CellTiter-Glo viability, 72 h; at 44.8 µM (top of the series) unless noted; note: nearly all actives have a fitted effect of over 60% in size
# Procedure, shortened: (§1)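 After compound transfer in DMSO, plates were kept 72 hr at 37 degree celsius. Luminescent ATP signal from CellTiter-Glo served as viability measure, normalized against DMSO and no-cell controls.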
# NIH3T3 = test: as above; conditions: MCC and control cell lines, CellTiter-Glo viability, 72 h; at 44.8 µM (top of the series) unless noted
# Procedure, shortened: as §1
# C33A = test: Primary qHTS to identify gynecologic anti-cancer compounds using libraries of approved drugs and bioactive compounds (AID 1345084); conditions: Gynecologic cancer cell panel viability, ATPlite luminescence, 48 h; series mostly up to 57.5 µM; note: nearly all actives have a fitted effect of over 55% in size
# Procedure, shortened: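 Measured: luminescence after ATPlite addition (15 min, RT). Exposure: 48 h, 37 C, 5% CO2.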
# HEK293T = test: qHTS assay to identify novel small-molecules to repurpose for Merkel cell carcinoma treatment (AID 1296009); conditions: MCC and control cell lines, CellTiter-Glo viability, 72 h; at 44.8 µM (top of the series) unless noted; note: nearly all actives have a fitted effect of over 60% in size
# Procedure, shortened: as §1
SMILES,outcome (HACAT),outcome (NIH3T3),Potency (C33A),"activity change, negative = cytotoxicity (C33A)",outcome (HEK293T)
O=C(N1CCOCC1)N1CCN(c2ccc(Cl)cc2)CC1,inactive,inactive,inactive,,
COC1CC(OC2CCC3(C)C(=CCC4C3CCC3(C)C(C(C)OC5OC(COC6OC(CO)C(O)C(O)C6O)C(O)C(O)C5O)CCC43O)C2)OC(C)C1OC1OC(C)C(O)C(OC)C1O (stereo not drawn),inactive [at 9.27 µM],inactive [at 9.27 µM],,6.28% [at 11.6 µM],
C[C@H]1C(=O)O[C@H]2[C@H](O)[C@]34C5OC(=O)[C@]3(O[C@@H]3OC(=O)[C@H](O)C34[C@H](C(C)(C)C)[C@H]5O)C12O (stereo partly drawn),inactive [at 17.4 µM],inactive [at 17.4 µM],inactive,,
CCC(C)(OC(C)=O)C(=O)O[C@H]1[C@H](OC(C)=O)C[C@@H]2[C@@](C)([C@@H]3C[C@H]4C=CO[C@H]4O3)[C@H](C)C[C@H](OC(C)=O)[C@@]2(COC(C)=O)[C@@]12CO2 (stereo partly drawn),inactive [at 17.4 µM],inactive [at 17.4 µM],inactive,,inactive [at 17.4 µM]
COc1cc(CCNCc2ccccc2O)c(OC)cc1C#N,inactive,,inactive,,
COC(=O)C1(C)CCC(O)C2(C)c3cc(O)c(C(C)C)cc3C(O)C(OC(C)=O)C12 (stereo not drawn),inactive [at 17.4 µM],,inactive,,
COC(=O)[C@@]12C(=O)C(C)C(=O)[C@]1(C)C(C)=C[C@H]1[C@]3(C=O)CC[C@H](OC(C)=O)C(C)(C)[C@H]3CC[C@@]12C (stereo partly drawn),inactive [at 17.4 µM],,inactive,,inactive [at 17.4 µM]
CC(C)C1(OO)C=C2C(=O)CC3C(C)(C(=O)O)CCCC3(C)C2CC1 (stereo not drawn),inactive,inactive,inactive,,
C[C@@](O)(COc1ccc(C#N)cc1)C(=O)Nc1ccc(C#N)c(C(F)(F)F)c1,inactive,inactive,inactive,,
N#CC(OC1OC(COC2OC(CO)C(O)C(O)C2O)C(O)C(O)C1O)c1ccccc1 (stereo not drawn),inactive [at 17.4 µM],inactive [at 17.4 µM],inactive,,inactive [at 17.4 µM]
CCN1C[C@]2(OC(=O)c3ccccc3NC(C)=O)CC[C@H](OC)[C@@]34[C@@H]2C[C@@H]([C@@H]13)[C@@]1(O)C[C@H](OC)[C@H]2C[C@@H]4[C@]1(O)[C@H]2OC,inactive,inactive,inactive,,
O=C1C[C@@H]2OCC=C3CN4CC[C@]56c7ccccc7N1[C@H]5[C@H]2[C@H]3C[C@H]46,inactive,,inactive,,
C=C(CO)C(=O)O[C@H]1C/C(C)=C/CC/C(CO)=C/[C@H]2OC(=O)C(=C)[C@H]12,inactive,inactive,inactive,,
COC1CC(O[C@H]2CC[C@@]3(C)C(=CCC4C3C(O)[C@@H](O)[C@]3(C)[C@@H](C(C)=O)CC[C@]43O)C2)OC(C)C1OC1CC(OC)C(OC2OC(C)C(O)C(O)C2O)C(C)O1 (stereo partly drawn),inactive [at 9.27 µM],inactive [at 9.27 µM],,-3.17% [at 11.6 µM],inactive [at 9.27 µM]
COc1ccccc1CN[C@H]1C2CCN(CC2)[C@H]1C(c1ccccc1)c1ccccc1,inactive,inactive,inactive,,
CN1[C@H]2C[C@H](OC(=O)[C@H](CO)c3ccccc3)C[C@@H]1[C@@H](O)C2,inactive,,inactive,,inactive
C[C@H](NC(=O)Cc1cc(F)cc(F)c1)C(=O)N[C@@H]1N=C(c2ccccc2)c2ccccc2N(C)C1=O,inactive,,inactive,,
CCCCCOc1cc2c(cc1-c1cc(/C=C/C(=O)O)ccc1O)C(C)(C)CCC2(C)C,inactive,,inactive,,inactive
Cn1ncnc1COc1nn2c(-c3c(F)cccc3F)nnc2cc1C1CCC1,inactive,,inactive,,inactive
OCCCCC#Cc1cncc(OC[C@@H]2CCN2)c1,inactive,,inactive,,
O=C(O)c1ccnc2cc(C(OCCN3CCCCC3)c3ccccc3Cl)[nH]c12 (stereo not drawn),inactive,,inactive,,inactive
C[C@@H]1C(=O)O[C@H]2[C@H](O)[C@@]34[C@@H]5OC(=O)[C@@]3(O[C@@H]3OC(=O)[C@@H](O)[C@@]34[C@H](C(C)(C)C)[C@H]5O)[C@@]12O,inactive [at 17.4 µM],inactive [at 17.4 µM],inactive,,
C/C=C(\C)C(=O)OC1C(C)OC(OC2C(C)OC(OC3CCC4(C)C(=CCC5C4CCC4(C)C(C(C)OC6OC(COC7OC(CO)C(O)C(O)C7O)C(O)C(O)C6O)CCC54O)C3)CC2OC)C(O)C1OC (stereo not drawn),inactive [at 9.27 µM],,,7.57% [at 11.6 µM],
CC[C@H]1CN2CC[C@H]1C[C@H]2[C@H](O)c1ccnc2ccc(OC)cc12,inactive,inactive,inactive,,
CC(CCc1ccc(O)cc1)O[C@@H]1O[C@H](CO[C@H]2OC[C@](O)(CO)[C@H]2O)[C@@H](O)[C@H](O)[C@H]1O (stereo partly drawn),inactive [at 17.4 µM],,inactive,,inactive [at 17.4 µM]
COCC1OC(=O)c2coc3c2C1(C)C1=C(C3=O)C2CCC(=O)C2(C)CC1O (stereo not drawn),inactive,inactive,inactive,,inactive

SMILES,outcome (HACAT),outcome (NIH3T3),Potency (C33A),"activity change, negative = cytotoxicity (C33A)",outcome (HEK293T)
N#C[C@@H](O[C@@H]1O[C@H](CO[C@@H]2O[C@H](CO)[C@@H](O)[C@H](O)[C@H]2O)[C@@H](O)[C@H](O)[C@H]1O)c1ccccc1,inactive [at 17.4 µM],,inactive,,
CC[C@H]1CN2CC[C@H]1C[C@@H]2[C@@H](O)c1ccnc2ccc(OC)cc12,inactive,inactive,inactive,,inactive
CC1=CC2/C=C(\C)CCC(O)C3OC(C)(C)OC3CC(=O)OC23C(=O)NC(CC(C)C)C3C1C (stereo not drawn),inactive [at 17.4 µM],inactive [at 17.4 µM],inactive,,
CCC(C)(C#N)O[C@@H]1O[C@H](CO)[C@@H](O)[C@H](O)[C@H]1O (stereo partly drawn),inactive,,inactive,,inactive
CCCCCCn1c(=O)c(C(=O)Nc2ccc(C(=O)OCCC)cc2)c(O)c2ccccc21,inactive [at 9.27 µM],,,-0.0211% [at 11.6 µM],inactive [at 9.27 µM]
Clc1ccc(OCC2=NCCN2)cc1Cl,inactive,,inactive,,inactive
C=CC(C)(C)c1[nH]c2cccc3c2c1C[C@@H]1[C@@H]3[C@@H](OC(C)=O)[C@H](C)CN1C,inactive,inactive,inactive,,inactive
COC1CC(=O)C23C(=O)NC(CC(C)C)C2C(C)=C(C)C(OO)C3/C=C(\C)CCC(O)C1O (stereo not drawn),inactive [at 17.4 µM],inactive [at 17.4 µM],inactive,,
C/C=C(\C)C(=O)O[C@H]1[C@H](OC(C)=O)[C@]2(CO)[C@H](O)[C@H](O)[C@]3(C)C(=CCC4[C@@]5(C)CC[C@H](O[C@@H]6O[C@H](C(=O)O)[C@@H](O)[C@H](O[C@@H]7OC[C@H](O)[C@H](O[C@@H]8OC[C@H](O)[C@H](O)[C@H]8O)[C@H]7O)[C@H]6O[C@@H]6O[C@H](CO)[C@@H](O)[C@H](O)[C@H]6O)C(C)(C)C5CC[C@]43C)[C@@H]2CC1(C)C (stereo partly drawn),,inactive [at 9.27 µM],,0.756% [at 6.55 µM],inactive [at 9.27 µM]
CC1C/C=C/C(O)C(O)CC/C=C/c2cc(O)cc(O)c2C(=O)O1 (stereo not drawn),,,inactive,,inactive
CCN1CC2(COC)C3[C@@H](OC)C4C1C3(C1C[C@]3(O)[C@H](OC(=O)c5ccccc5)C1[C@]4(OC(C)=O)[C@@H](O)[C@@H]3OC)[C@H](OC)C[C@H]2O (stereo partly drawn),,inactive,inactive,,
C[C@@]1(C(=O)O)CC[C@]2(C)CC[C@]3(C)C4=CC(=O)c5cc(O)c(O)cc5[C@]4(C)CC[C@@]3(C)[C@@H]2C1,inactive [at 17.4 µM],,inactive,,
CN(C)CCc1c[nH]c2ccc(CN3CCN(C)S3(=O)=O)cc12,inactive,,inactive,,
CC(=O)OC1CC(O)C2(C)C(CC(OC(C)=O)C3(C)C2CCC2(C)C(c4ccoc4)C(=O)C4OC423)C1(C)C (stereo not drawn),,,inactive,,inactive [at 17.4 µM]
COC(=O)C1(C)CCC(O)C2(C)c3c(O)cc(C(C)C)cc3C(O)C(OC(C)=O)C12 (stereo not drawn),,,inactive,,inactive [at 17.4 µM]
COC1=CC(=O)O[C@@H](CCc2ccccc2)C1,,inactive,inactive,,
Cc1cccc(NC(=O)N[C@@H]2N=C(c3ccccc3)c3ccccc3N(C)C2=O)c1,inactive,,inactive,,
C=C[C@H]1[C@H](O[C@@H]2O[C@H](CO)[C@@H](O)[C@H](O)[C@H]2O)OC=C2C(=O)OCC[C@H]21,,,inactive,,inactive
COc1c(C(C)C)cc2c(c1O)[C@@]1(C(=O)O)CCCC(C)(C)C1CC2 (stereo partly drawn),,,inactive,,inactive
C/C=C(\C)C(=O)OC1CC2C(C)(C)OC(=O)CC(OC(C)=O)C2(C)C2CC(OC(=O)C(C)C)C3(C)C(c4ccoc4)CC4OC43C12C (stereo not drawn),inactive [at 17.4 µM],,inactive,,
CC(N)Cc1c[nH]c2ccccc12 (stereo not drawn),,inactive,inactive,,inactive
CCc1c(C(=O)C(N)=O)c2c(OCC(=O)OC)cccc2n1Cc1ccccc1,,,inactive,,inactive
CC1=C2C(=O)C3[C@@H](CC=C4C[C@@H](O)CC[C@@]43C)[C@@H]2CC[C@]12O[C@@H]1C[C@H](C)CN[C@H]1[C@H]2C (stereo partly drawn),inactive [at 17.4 µM],,inactive,,
COc1cc(C)[nH]c(=O)c1CNC(=O)c1c(C)n([C@H](C)C2CCOCC2)c2ccccc12,,inactive,inactive,,inactive
C=CC(C)(O)CC/C=C(\C)C(=O)O[C@H]1[C@H](O)[C@@H](CO)O[C@@H](OC(=O)[C@]23CCC(C)(C)CC2C2=CCC4[C@@]5(C)CC[C@H](O[C@@H]6O[C@H](CO[C@@H]7OC[C@H](O)[C@H](O)[C@H]7O[C@@H]7OC[C@@H](O)[C@H](O)[C@H]7O)[C@@H](O)[C@H](O)[C@H]6O)C(C)(C)C5CC[C@@]4(C)[C@]2(C)CC3)[C@@H]1OC1OC(C)C(O[C@@H]2OC[C@@H](O)[C@H](O[C@@H]3OC[C@@H](O)[C@H](O)[C@H]3O)[C@H]2O)C(O)C1O (stereo partly drawn),inactive [at 9.27 µM],,,2.58% [at 6.55 µM],
